± gives the standard deviation of the averaged measurements.

Experiment [1] relates to IL-6-GFP PC-9GR. In words: cell viability (CCK-8 OD) relative to DMSO control (fraction of control); higher = more viable cells. The settings on record: compound concentration: 10 uM; treatment time: 48 h. In a few lines:
(§1)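 PC-9 and PC-9GR lung cancer cells expressing lentiviral IL-6-GFP were plated at 3000 cells/well in 96-well plates and treated for 48 h with each library compound at a final 10 μM. Viability was determined by CCK-8 absorbance as a ratio of each well's optical density to the vehicle control well.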

In experiment [2] the test system is IL-6-GFP PC-9. Described as above. The following applies: compound concentration: 10 uM; treatment time: 48 h. In a few lines:
as §1

Take `O=C(Nc1ccc(O)cc1)c1ccccc1O` [Osalmid]: the values for the cell viability in experiment [1] and in experiment [2] were 1.3 ± 0.45 and 1.25 ± 0.1, respectively.
For the compound `Nc1nc(F)nc2c1ncn2C1OC(CO)C(O)C1O` (stereo not drawn) [Fludarabine], the values for the cell viability in experiment [1] and in experiment [2] were 0.214 ± 0.12 and 0.232 ± 0.026, respectively.
For the compound `CC12CCC(=O)C=C1CCC1C2C(O)CC2(C)C1CCC2(O)C(=O)CO` (stereo not drawn) [Hydrocortisone], the cell viability in experiment [1] was found to be 1.41 ± 0.42; in experiment [2] it was 0.995 ± 0.24.
As to `CCC1(O)C(=O)OCc2c1cc1n(c2=O)Cc2cc3cc(O)ccc3nc2-1` (stereo not drawn) [Hydroxy Camptothecine], the values for the cell viability in experiment [1] and in experiment [2] were 0.38 ± 0.2 and 0.404 ± 0.042, respectively.
For the compound `CC(Oc1cc(-c2cnn(C3CCNCC3)c2)cnc1N)c1c(Cl)ccc(F)c1Cl` [(S)-crizotinib], the cell viability in experiment [1] was 0.458 ± 0.15; in experiment [2], 0.756 ± 0.12.
With `CC1(C(=O)O)CCC2(C)CCC3(C)C(=CC(=O)C4C5(C)CCC(OC6OC(C(=O)O)C(O)C(O)C6OC6OC(C(=O)O)C(O)C(O)C6O)C(C)(C)C5CCC43C)C2C1.N.N` (stereo not drawn) [Diammonium Glycyrrhizinate], the cell viability in experiment [1] came out at 1.11 ± 0.22; in experiment [2], 1.19 ± 0.07.
Regarding `CC1CC2C3CCC4=CC(=O)C=CC4(C)C3(F)C(O)CC2(C)C1(O)C(=O)CO` (stereo not drawn) [Betamethasone], the cell viability was 1.24 ± 0.11 in experiment [1] and 1.29 ± 0.29 in experiment [2].
In the case of `O=C(O)c1cc(N=Nc2ccc(S(=O)(=O)Nc3ccccn3)cc2)ccc1O` [Sulfasalazine], the results for the cell viability in experiment [1] and in experiment [2] were 1.41 ± 0.088 and 1.22 ± 0.16, respectively.
Taken in the same sequence, the figures for `CC(C(=O)O)c1ccc2c(c1)Cc1cccnc1O2` (stereo not drawn) [Pranoprofen] were 1.12 ± 0.019 and 1.25 ± 0.055.
Turning to `CC1=C(/C=C/C(C)=C/C=C/C(C)=C/C(=O)O)C(C)(C)CCC1` [Tretinoin], the results for the cell viability in experiment [1] and in experiment [2] were 1.45 ± 0.45 and 1.03 ± 0.15, respectively.
On to `Nc1ccc(O)c(C(=O)O)c1` [Mesalamine], for which the cell viability in experiment [1] came out at 1.27 ± 0.035; in experiment [2], 1.06 ± 0.072.
As for `COc1cc2ncnc(Nc3ccc(F)c(Cl)c3)c2cc1NC(=O)/C=C/CN1CCCCC1`, the cell viability in experiment [1] is 0.477 ± 0.02; in experiment [2], 0.443 ± 0.033.
In the same order, the values of `O=C(Nc1cnn2ccc(N3CCCC3c3cc(F)ccc3F)nc12)N1CCC(O)C1.O=S(=O)(O)O` (stereo not drawn) [Larotrectinib (LOXO-101) sulfate] are 0.802 ± 0.05 and 1.14 ± 0.12.
Turning to `COc1ccc(-c2cc(=S)ss2)cc1` [Anethole trithione], the values for the cell viability in experiment [1] and in experiment [2] were 0.868 ± 0.15 and 1.17 ± 0.031, respectively.
As for `CC1(C(=O)O)CCC2(C)CCC3(C)C(=CC(=O)C4C5(C)CCC(OC6OC(C(=O)O)C(O)C(O)C6OC6OC(C(=O)O)C(O)C(O)C6O)C(C)(C)C5CCC43C)C2C1.N` (stereo not drawn) [Ammonium Glycyrrhizinate], the figures for the cell viability in experiment [1] and in experiment [2] were 1.42 ± 0.25 and 1.31 ± 0.014, respectively.
On to `S=c1nc[nH]c2nc[nH]c12` [Mercaptopurine (6-MP)], for which the cell viability is 1.13 ± 0.24 in experiment [1] and 1.33 ± 0.29 in experiment [2].
Take `COc1cc2c3cc1Oc1c(OC)c(OC)cc4c1C(Cc1ccc(O)c(c1)Oc1ccc(cc1)CC3N(C)CC2)N(C)CC4.Cl.Cl` (stereo not drawn) [Berbamine (dihydrochloride)]: the cell viability was 1.14 ± 0.35 in experiment [1] and 1.04 ± 0.053 in experiment [2].
Consider `CCC1(O)C(=O)OCc2c1cc1n(c2=O)Cc2cc3c(CN(C)C)c(O)ccc3nc2-1` (stereo not drawn) [Topotecan], for which the cell viability in experiment [1] came to 0.333 ± 0.19; in experiment [2], 0.3428 ± 0.0013.
Turning to `Cc1oncc1C(=O)Nc1ccc(C(F)(F)F)cc1` [Leflunomide], the cell viability in experiment [1] stood at 1.1 ± 0.067; in experiment [2], 0.683 ± 0.21.
For the compound `O=c1cc[nH]c(=O)[nH]1` [Uracil], the cell viability in experiment [1] is 0.909 ± 0.021; in experiment [2], 0.701 ± 0.11.
Taken in the same sequence, the figures for `C=CC(=O)N1CCCC(n2nc(-c3ccc(Oc4ccccc4)cc3)c3c(N)ncnc32)C1` (stereo not drawn) were 0.572 ± 0.048 and 0.509 ± 0.18.
As for `CN(C)CCOC(c1ccc(Cl)cc1)c1ccccn1.O=C(O)/C=C\C(=O)O` (stereo not drawn) [CarbinoxaMine Maleate], the cell viability in experiment [1] was found to be 1.2 ± 0.26; in experiment [2], 1.07 ± 0.066.
In the same order, the values of `CC(=O)OCC1OC(n2ccc(=O)[nH]c2=O)C(OC(C)=O)C1OC(C)=O` (stereo not drawn) [uridine triacetate] are 1.59 ± 0.3 and 1.175 ± 0.0034.
In the same order, the values of `COc1ccc2cc1Oc1ccc(cc1)CC1c3cc(c(OC)cc3CCN1C)Oc1c(OC)c(OC)cc3c1C(C2)N(C)CC3` (stereo not drawn) [Tetrandrine] are 1.15 ± 0.36 and 1.3 ± 0.043.
For the compound `CN(C)C/C=C/C(=O)Nc1cc2c(Nc3ccc(F)c(Cl)c3)ncnc2cc1OC1CCOC1.O=C(O)/C=C\C(=O)O.O=C(O)/C=C\C(=O)O` (stereo not drawn) [Afatinib (BIBW2992) Dimaleate], the values for the cell viability in experiment [1] and in experiment [2] were 0.22 ± 0.11 and 0.167 ± 0.22, respectively.
Turning to `CN(C)C(=O)c1cc2cnc(Nc3ccc(N4CCNCC4)cn3)nc2n1C1CCCC1` [Ribociclib (LEE011)], the cell viability in experiment [1] came to 1.29 ± 0.4; in experiment [2] it was 1.01 ± 0.029.
For `CC1CC2C3CCC4=CC(=O)C=CC4(C)C3(F)C(O)CC2(C)C1C(=O)CO` (stereo not drawn) [Desoximetasone], the cell viability in experiment [1] stood at 0.815 ± 0.23; in experiment [2], 1.08 ± 0.093.
As for `COc1cc2nccc(Oc3ccc(NC(=O)C4(C(=O)Nc5ccc(F)cc5)CC4)cc3)c2cc1OC`, the cell viability in experiment [1] is 0.886 ± 0.23; in experiment [2], 0.56 ± 0.041.
Taken in the same sequence, the figures for `COC(=O)NC(C(=O)N1CCCC1c1ncc(-c2ccc3c(c2)OC(c2ccccc2)n2c-3cc3cc(-c4cnc(C5CCCN5C(=O)C(NC(=O)OC)C(C)C)[nH]4)ccc32)[nH]1)C(C)C` (stereo not drawn) [Elbasvir] were 0.497 ± 0.03 and 0.809 ± 0.035.

The values above are taken from the supplement of paper PMC8866396.
